The test system of this assay is Salmonella enterica serovar Typhimurium 14028s. As to the kind of experiment: approximate change in surviving CFU after surface colonization relative to water-only control (log10 CFU/mL change); higher = more surviving bacteria (less inhibition of surface colonization). The following applies: not stated (Biolog proprietary concentration), surface: plastic 96-well plate, 20-24 h at 25 °C.

Structures are written as SMILES.

Turning to `O=C(O)[C@@H](O)[C@@H](O)[C@H](O)[C@@H](O)C(=O)O` [D-Saccharic Acid], the “approximate change in surviving CFU (log10)” value (“approximate change … (log10)” below) (Biolog plate: PM1, Biolog well: A4) amounted to 0.708.

As for `O=C(O)CCC(=O)O` [Succinic Acid], where the note is “Biolog plate: PM1, Biolog well: A5”, the “approximate change … (log10)” value worked out at 0.515.

For the compound `OC[C@H]1O[C@H](O[C@H]2O[C@H](CO)[C@@H](O)[C@H](O)[C@H]2O)[C@H](O)[C@@H](O)[C@@H]1O` [D-Trehalose], for the setting “Biolog plate: PM1, Biolog well: A10”, the “approximate change … (log10)” value was found to be 1.59.

On to `OC[C@H]1OC(O)[C@@H](O)[C@@H](O)[C@@H]1O` (stereo partly drawn) [D-Mannose], for which the “approximate change … (log10)” value (Biolog plate: PM1, Biolog well: A11) was found to be 1.93.

As for `OC[C@@H](O)[C@H](O)[C@H](O)[C@@H](O)CO` [Dulcitol], under “Biolog plate: PM1, Biolog well: A12”, the “approximate change … (log10)” value came to 1.03.

As for `O=C[C@H](O)[C@@H](O)[C@H](O)[C@H](O)COP(=O)(O)O` [D-Glucose-6-Phosphate], where the note is “Biolog plate: PM1, Biolog well: C1”, the “approximate change … (log10)” value came to 1.22.

For the compound `CC[C@H](O)C(=O)O` [a-Hydroxy Butyric Acid], the “approximate change … (log10)” value (Biolog plate: PM1, Biolog well: E7) was -2.3.

With `CO[C@@H]1O[C@H](CO)[C@@H](O)[C@H](O)[C@H]1O` [B-Methyl-D-Glucoside], for the setting “Biolog plate: PM1, Biolog well: E8”, the “approximate change … (log10)” value was 1.33.

As to `OCC(O)C(O)C(O)CO` (configuration not stated) [Adonitol], where the note is “Biolog plate: PM1, Biolog well: E9”, the “approximate change … (log10)” value amounted to 1.37.

Regarding `O=C(O)/C=C/C(=O)O` [Fumaric Acid], the “approximate change … (log10)” value (Biolog plate: PM1, Biolog well: F5) amounted to 0.88.

With `O=C(O)CC(Br)C(=O)O` (configuration not stated) [Bromo Succinic Acid], the “approximate change … (log10)” value (Biolog plate: PM1, Biolog well: F6) is -0.901.

As for `O=C(O)C[C@@H](O)C(=O)O` [D-Malic Acid], under “Biolog plate: PM1, Biolog well: G11”, the “approximate change … (log10)” value came out at 1.05.

With `NCC(=O)N1CCC[C@H]1C(=O)O` [Glycyl-L-Proline], the “approximate change … (log10)” value (Biolog plate: PM1, Biolog well: H1) worked out at 0.58.

Take `OC[C@H]1O[C@@H](O[C@H]2[C@H](O)[C@@H](O)[C@H](O[C@H]3[C@H](O)[C@H](O)[C@H](O[C@@H]4[C@H](O)[C@H](O)[C@H](O)O[C@@H]4CO)O[C@@H]3CO)O[C@@H]2CO)[C@@H](O)[C@@H](O)[C@@H]1O` [Mannan]: where the note is “Biolog plate: PM2, Biolog well: A11”, the “approximate change … (log10)” value amounted to 0.837.

`O=C(O)[C@H]1O[C@@H](O)[C@H](O)[C@@H](O)[C@H]1O` [Pectin]: for the setting “Biolog plate: PM2, Biolog well: A12”, the “approximate change … (log10)” value is -0.343.

As to `CC(=O)N[C@H]1[C@H]([C@H](O)[C@H](O)CO)OC(O)(C(=O)O)C[C@@H]1O` (some centres not stated) [N-Acetyl-Neuraminic Acid], the “approximate change … (log10)” value (Biolog plate: PM2, Biolog well: B2) is 1.09.

On to `OC[C@@H](O)[C@@H](O)CO` [i-Erythritol], for which the “approximate change … (log10)” value (Biolog plate: PM2, Biolog well: B10) was 1.35.

Turning to `O=C[C@H](O)[C@@H](O)[C@H](O)[C@H](O)CO[C@@H]1O[C@H](CO)[C@@H](O)[C@H](O)[C@H]1O` [Gentiobiose], the “approximate change … (log10)” value (Biolog plate: PM2, Biolog well: C1) came out at 1.09.

As to `OC[C@@H]1OC(O)[C@@H](O)[C@H](O)[C@H]1O` (stereo partly drawn) [L-Glucose], the “approximate change … (log10)” value (Biolog plate: PM2, Biolog well: C2) stood at 1.22.

On to `CO[C@@H]1OC[C@@H](O)[C@H](O)[C@H]1O` [b-Methyl-D-Xyloside], for which, under “Biolog plate: PM2, Biolog well: C11”, the “approximate change … (log10)” value was -0.215.

For the compound `O=C(CO)[C@@H](O[C@H]1O[C@H](CO)[C@@H](O)[C@H](O)[C@H]1O)[C@H](O)[C@H](O)CO` [Turanose], under “Biolog plate: PM2, Biolog well: D7”, the “approximate change … (log10)” value came out at 0.88.

Turning to `CCCCCCCCCC(=O)O` [Capric Acid], the “approximate change … (log10)” value (Biolog plate: PM2, Biolog well: E1) is -0.88.

As to `O=C(O)C(=O)O` [Oxalic Acid], the “approximate change … (log10)” value (Biolog plate: PM2, Biolog well: F4) stood at 0.429.

`C[N+](C)(C)CC(O)CC(=O)[O-]` (racemic) [D,L-Carnitine]: for the setting “Biolog plate: PM2, Biolog well: H5”, the “approximate change … (log10)” value turned out to be 0.365.

Regarding `CC(=O)C(C)=O` [2,3-Butanedione], where the note is “Biolog plate: PM2, Biolog well: H11”, the “approximate change … (log10)” value is -1.61.

On to `NC(N)=O`, for which the “approximate change … (log10)” value (Biolog plate: PM3, Biolog well: A5) worked out at 0.429.

Turning to `NC(=O)NC(N)=O` [Biuret], the “approximate change … (log10)” value (Biolog plate: PM3, Biolog well: A6) is -0.258.

Take `NCCCCN=C(N)N` [Agmatine]: the “approximate change … (log10)” value (Biolog plate: PM3, Biolog well: D12) is -0.193.

With `NC=O` [Formamide], the “approximate change … (log10)” value (Biolog plate: PM3, Biolog well: E5) is -0.708.

In the case of `N[C@@H]1C(O)O[C@H](CO)[C@@H](O)[C@@H]1O` (stereo partly drawn) [D-Mannosamine], the “approximate change … (log10)” value (Biolog plate: PM3, Biolog well: E10) was -1.09.

With `O=c1[nH]c(=O)c2nc[nH]c2[nH]1` [Xanthine], the “approximate change … (log10)” value (Biolog plate: PM3, Biolog well: G1) stood at 0.408.

Turning to `CCC(N)C(=O)O` (racemic) [D,L-a-Amino-N-Butyric Acid], where the note is “Biolog plate: PM3, Biolog well: G7”, the “approximate change … (log10)” value was -0.644.

As to `C[C@H](N)C(=O)N[C@@H](CCC(N)=O)C(=O)O`, the “approximate change … (log10)” value (Biolog plate: PM3, Biolog well: H2) amounted to 0.0644.

Take `O[C@@H]1[C@@H](O)[C@@H](O)CO[C@H]1O` [L-Arabinose]: where the note is “Biolog plate: PM1, Biolog well: A2”, the “approximate change … (log10)” value was 0.837.

As for `OC[C@@H](O)[C@@H](O)[C@H](O)[C@@H](O)CO` [D-Sorbitol], the “approximate change … (log10)” value (Biolog plate: PM1, Biolog well: B2) worked out at 1.61.

In the case of `OC[C@@H](O)[C@@H](O)[C@H](O)[C@H](O)CO` [D-Mannitol], the “approximate change … (log10)” value (Biolog plate: PM1, Biolog well: B11) was 2.19.

As for `O[C@@H]1[C@H](O)[C@H](O)CO[C@H]1O` [D-Ribose], the “approximate change … (log10)” value (Biolog plate: PM1, Biolog well: C4) stood at 0.172.

For the compound `OC[C@H]1O[C@H](O)[C@H](O)[C@@H](O)[C@@H]1O` [a-D-Glucose], for the setting “Biolog plate: PM1, Biolog well: C9”, the “approximate change … (log10)” value is 2.34.

`OC[C@H]1O[C@@H](O[C@H]2[C@H](O)[C@@H](O)[C@@H](O)O[C@@H]2CO)[C@H](O)[C@@H](O)[C@H]1O` [a-D-Lactose]: the “approximate change … (log10)” value (Biolog plate: PM1, Biolog well: D9) came to 1.05.

Regarding `OC[C@H]1O[C@@H](O[C@@H]2[C@@H](CO)OC(O)(CO)[C@H]2O)[C@H](O)[C@@H](O)[C@H]1O` (mixture of isomers) [Lactulose], for the setting “Biolog plate: PM1, Biolog well: D10”, the “approximate change … (log10)” value stood at 1.05.

As for `OC[C@H]1O[C@@](CO)(O[C@H]2O[C@H](CO)[C@@H](O)[C@H](O)[C@H]2O)[C@@H](O)[C@@H]1O` [Sucrose], the “approximate change … (log10)” value (Biolog plate: PM1, Biolog well: D11) came to 0.987.

Take `O=P(O)(O)O[C@H]1O[C@H](CO)[C@@H](O)[C@H](O)[C@H]1O` [D-Glucose-1-Phosphate]: the “approximate change … (log10)” value (Biolog plate: PM1, Biolog well: E3) worked out at 1.4.

The values above are taken from the supplement of paper PMC11738630.
